Where “and” joins values, the source holds several entries; their conditions need not be identical. Equal values may be shown once. Inconclusive results are not listed. Calls of active or inactive are those of the source. Unless noted, calls follow the shape of the dose curve; as a rule, active = well fitted curve in the direction sought with a large enough effect; inconclusive = small, poorly fitted or top-dose-only effect, or another doubt; inactive = no such curve, though single readings can be large; an effect the other way counts as inactive or inconclusive.
Legend:
[1] = A High-Content qHTS Against Drug Library for the Identification of Small Molecules that Inhibit DYT1 Early Onset Primary Dystonia-Associated Cell Pathology (AID 1645839; calls by dose curve; also: series mostly up to about 46 µM)
How it was run: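 Flp-In T-REx 293 cells with tetracycline-inducible EGFP-delE hTOR1A (WT EGFP-hTOR1A as reference), 800 cells/well; compound added with tetracycline, 48 h at 37 C. Fixed, permeabilized cells imaged; %pathology (punctate TorsinA) primary, cell count counterscreen.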

[2] = biological target: Cytochrome P450 2D6 (Homo sapiens) (UniProt P10635); experiment: Cytochrome P450 family 2 subfamily D member 6 (CYP2D6) small molecule antagonists: luciferase biochemical (cell-free) qHTS assay (AID 1645840; active = well fitted curve in the direction sought with a large enough effect in the repeat runs; an effect the other way counts as inactive or inconclusive; also: nearly all actives have a fitted effect of over 55% in size; also: potency is read from the fitted curve at half-maximal effect)
How it was run: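 P450-Glo luminescent screen: recombinant CYP2D6 enzyme–proluciferin substrate mix preincubated with compound 10 min at room temperature, then NADPH regeneration added for 1 h at room temperature. Detection reagent added for 20 min; luciferin light read as relative luminescence units.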

[3] = biological target: Cytochrome P450 2C9 (Homo sapiens) (UniProt P11712); experiment: Cytochrome P450 family 2 subfamily C member 9 (CYP2C9) small molecule antagonists: luciferase biochemical (cell-free) qHTS assay (AID 1645842; active = well fitted curve in the direction sought with a large enough effect in the repeat runs; an effect the other way counts as inactive or inconclusive; also: nearly all actives have a fitted effect of over 55% in size; also: potency is read from the fitted curve at half-maximal effect)
How it was run: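 Luminescence, after 20 min with luciferin detection reagent, reflected CYP2C9 turnover during a 1 h NADPH-driven reaction at 37C. Enzyme-substrate mix contained 0.4% bovine serum albumin and was preincubated with compound 10 min at room temperature.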

[4] = Primary qHTS for inhibitors of nuclear receptor binding SET domain protein 2 (NSD2) in an isogenic RCH-ACV NSD2 p.E1099K mutant (9B) (AID 1645876); also: nearly all actives have a fitted effect of over 70% in size
[5] = Primary qHTS for inhibitors of nuclear receptor binding SET domain protein 2 (NSD2) in an RCH-ACV wild type WT cells (2C) (AID 1645877); also: nearly all actives have a fitted effect of over 70% in size
[6] = biological target: Glutathione peroxidase 1 (Homo sapiens) (UniProt P07203); experiment: Primary qHTS Assay for Inhibitors of Recombinant Selenoprotein Glutathione Peroxidase 1 (GPX1) (AID 1845191); also: nearly all actives have a fitted effect of over 65% in size; also: potency is read from the fitted curve at half-maximal effect
How it was run: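 GR-coupled assay: compounds preincubated 30 min at room temperature with GPX1, then reaction started with CHP; final 10 nM GPX1, 1 mM GSH, 0.5 mM CHP, 0.5 mM NADPH, 100 nM GR, 0.01% BSA, pH 7.5 Tris buffer. NADPH fluorescence (340/450 nm) read at 0 and 15 min.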

[7] = NCATS anti-infectives library activity on HEK293 viability as a counter-qHTS vs the C. elegans viability qHTS (AID 1745854);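 also: HEK293 cells exposed to compounds for 24 hr before the viability read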
How it was run: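 Cytotoxicity in human HEK293 cells is measured by ATP-dependent CellTiter-Glo luminescence following a 24 hr incubation with titrated library compounds at 37C. Top final concentration is 41.7 uM.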

[8] = biological target: Rap guanine nucleotide exchange factor 3 (Homo sapiens) (UniProt O95398); experiment: Confirmatory qHTS for antagonist of cAMP-regulated guanine nucleotide exchange factor 3 (EPAC1) (AID 1645880); also: nearly all actives have a fitted effect of over 55% in size
How it was run: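 Nucleotide exchange uses 100 nM EPAC1, 250 nM RAP1B-BODIPY-GDP and 50 uM GDP, with compounds in a concentration-titration series. After 5 min at room temperature, fluorescence (480 nm ex/540 nm em) is read every 5 min for 30 min. Data are normalized to control ATA and DMSO.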

[9] = biological target: Rap guanine nucleotide exchange factor 3 (Homo sapiens) (UniProt O95398); experiment: Confirmatory qHTS for agonist of cAMP-regulated guanine nucleotide exchange factor 3 (EPAC1) (AID 1645881);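 also: EPAC1 catalysed release of BODIPY-GDP from Rap1B seen as fluorescence loss; nearly all actives have a fitted effect of over 75% in size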
[10] = biological target: Rap guanine nucleotide exchange factor 4 (Homo sapiens) (UniProt Q8WZA2); experiment: Confirmatory qHTS for agonist of cAMP-regulated guanine nucleotide exchange factor 4 (EPAC2) (AID 1645884);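 also: nucleotide exchange releases bodipy-GDP from Rap1 and this lowers its fluorescence; nearly all actives have a fitted effect of over 65% in size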
[11] = biological target: Rap guanine nucleotide exchange factor 4 (Homo sapiens) (UniProt Q8WZA2); experiment: Confirmatory qHTS for antagonist of cAMP-regulated guanine nucleotide exchange factor 4 (EPAC2) (AID 1645885); also: nearly all actives have a fitted effect of over 25% in size; also: potency is read from the fitted curve at half-maximal effect
[12] = Viability counterscreen for antagonist of constitutive androstane receptor (CAR) against the NCATS DSHEA and TCM libraries (AID 1794837);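 also: compound exposure lasted 24 h before viability reading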
How it was run: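 Viability was measured by CellTiter-Fluor fluorescence (405/540 nm, 1 hr) in HepG2-CYP2B6-hCAR cells. Cells were co-treated 24 hr with 48 uM CITCO (final), antagonist mode, and test substances.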

[13] = Viability counterscreen for agonist of constitutive androstane receptor (CAR) against the NCATS DSHEA and TCM libraries (AID 1794838);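 also: cells exposed to compound for 24 h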
How it was run: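 Cell viability, from CellTiter-Fluor fluorescence (405/540 nm), was scored after a 24 h, 37C exposure of HepG2 cells carrying CYP2B6 reporter and hCAR to test substances in presence of 0.75 uM PK11195.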

[14] = biological target: Nuclear receptor subfamily 1 group I member 3 (Homo sapiens) (UniProt Q14994); experiment: Primary qHTS for agonist of constitutive androstane receptor (CAR) against the NCATS DSHEA and TCM libraries (AID 1794839);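 also: HepG2 cells expressing human CAR with a CYP2B6 reporter plus PK11195 antagonist; luciferase reporter luminescence read with ONE-Glo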
How it was run: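 Agonist mode in presence of hCAR antagonist PK11195 (0.75 µM final): test substances, 24 h, 37 °C, on HepG2-CYP2B6-hCAR cells. Same-well readouts: fluorescence viability, then ONE-Glo luminescence; CITCO as reference agonist.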

[15] = HepG2 viability counterscreen (readout 2: ATP content) against the NCATS DSHEA and TCM libraries (AID 1794840);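 also: HepG2 cells exposed to substances for about 24 h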
How it was run: (§1)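 Readout 1: cellular protease activity, GF-AFC substrate (25 uM final, 30 min, fluorescence 380/510 nm). Readout 2: ATP content by CellTiter-Glo luminescence after 30 min at RT. Both follow ~24 h exposure of HepG2 cells (1,000/well) to substances.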

[16] = HepG2 viability counterscreen (readout 1: protease activity) against the NCATS DSHEA and TCM libraries (AID 1794841);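 also: cells exposed to compounds for about 24 h before the protease read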
How it was run: as §1

Measured: Potency

Sequence of Glutathione peroxidase 1 (Homo sapiens) (P07203 whole entry, looked up): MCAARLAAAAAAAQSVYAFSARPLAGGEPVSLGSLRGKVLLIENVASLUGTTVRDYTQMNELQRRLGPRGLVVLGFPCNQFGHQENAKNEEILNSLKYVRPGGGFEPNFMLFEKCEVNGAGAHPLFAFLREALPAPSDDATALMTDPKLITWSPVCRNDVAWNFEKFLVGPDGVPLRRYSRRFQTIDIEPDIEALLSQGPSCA
Sequence of Rap guanine nucleotide exchange factor 4 (Homo sapiens) (Q8WZA2 whole entry, looked up): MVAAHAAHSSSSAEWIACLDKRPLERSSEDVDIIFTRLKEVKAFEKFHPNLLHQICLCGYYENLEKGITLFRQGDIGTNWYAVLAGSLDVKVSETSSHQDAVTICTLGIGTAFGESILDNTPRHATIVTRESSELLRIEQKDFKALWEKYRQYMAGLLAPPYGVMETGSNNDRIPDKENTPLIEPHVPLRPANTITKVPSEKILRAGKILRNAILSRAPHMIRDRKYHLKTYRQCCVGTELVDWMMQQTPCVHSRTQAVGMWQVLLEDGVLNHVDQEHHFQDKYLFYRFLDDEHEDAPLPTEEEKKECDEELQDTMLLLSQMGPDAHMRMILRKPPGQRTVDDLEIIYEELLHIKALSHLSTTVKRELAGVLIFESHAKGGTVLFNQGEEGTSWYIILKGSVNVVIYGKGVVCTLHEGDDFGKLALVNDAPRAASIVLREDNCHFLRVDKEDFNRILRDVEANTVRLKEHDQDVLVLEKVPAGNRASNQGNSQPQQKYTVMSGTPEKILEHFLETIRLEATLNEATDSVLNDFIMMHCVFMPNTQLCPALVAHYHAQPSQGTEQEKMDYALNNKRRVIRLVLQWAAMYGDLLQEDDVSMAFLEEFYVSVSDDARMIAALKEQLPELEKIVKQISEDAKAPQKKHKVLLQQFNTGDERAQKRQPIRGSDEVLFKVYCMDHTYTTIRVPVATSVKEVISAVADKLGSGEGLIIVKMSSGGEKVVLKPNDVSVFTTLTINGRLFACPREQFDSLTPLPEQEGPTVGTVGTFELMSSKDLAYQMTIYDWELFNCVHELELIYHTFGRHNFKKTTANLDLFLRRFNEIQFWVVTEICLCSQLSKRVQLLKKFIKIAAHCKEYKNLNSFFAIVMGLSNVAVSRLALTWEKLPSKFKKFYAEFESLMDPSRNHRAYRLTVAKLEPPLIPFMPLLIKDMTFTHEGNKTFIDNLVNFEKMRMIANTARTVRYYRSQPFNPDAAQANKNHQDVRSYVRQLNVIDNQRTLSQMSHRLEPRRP
Sequence of Cytochrome P450 2D6 (Homo sapiens) (P10635 whole entry, looked up): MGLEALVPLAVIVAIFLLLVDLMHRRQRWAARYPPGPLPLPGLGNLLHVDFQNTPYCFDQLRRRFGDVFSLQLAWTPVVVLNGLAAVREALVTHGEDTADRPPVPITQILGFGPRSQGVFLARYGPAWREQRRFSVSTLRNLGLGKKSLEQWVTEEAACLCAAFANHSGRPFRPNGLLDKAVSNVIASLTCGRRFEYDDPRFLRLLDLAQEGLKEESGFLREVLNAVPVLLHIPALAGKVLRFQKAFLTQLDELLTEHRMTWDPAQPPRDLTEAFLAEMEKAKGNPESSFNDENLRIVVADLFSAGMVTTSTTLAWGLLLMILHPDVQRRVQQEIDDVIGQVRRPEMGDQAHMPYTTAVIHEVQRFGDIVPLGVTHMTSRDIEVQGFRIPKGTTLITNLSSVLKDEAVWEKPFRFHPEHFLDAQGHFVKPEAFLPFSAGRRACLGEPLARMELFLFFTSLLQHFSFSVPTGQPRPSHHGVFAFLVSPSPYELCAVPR
Sequence of Rap guanine nucleotide exchange factor 3 (Homo sapiens) (O95398 whole entry, looked up): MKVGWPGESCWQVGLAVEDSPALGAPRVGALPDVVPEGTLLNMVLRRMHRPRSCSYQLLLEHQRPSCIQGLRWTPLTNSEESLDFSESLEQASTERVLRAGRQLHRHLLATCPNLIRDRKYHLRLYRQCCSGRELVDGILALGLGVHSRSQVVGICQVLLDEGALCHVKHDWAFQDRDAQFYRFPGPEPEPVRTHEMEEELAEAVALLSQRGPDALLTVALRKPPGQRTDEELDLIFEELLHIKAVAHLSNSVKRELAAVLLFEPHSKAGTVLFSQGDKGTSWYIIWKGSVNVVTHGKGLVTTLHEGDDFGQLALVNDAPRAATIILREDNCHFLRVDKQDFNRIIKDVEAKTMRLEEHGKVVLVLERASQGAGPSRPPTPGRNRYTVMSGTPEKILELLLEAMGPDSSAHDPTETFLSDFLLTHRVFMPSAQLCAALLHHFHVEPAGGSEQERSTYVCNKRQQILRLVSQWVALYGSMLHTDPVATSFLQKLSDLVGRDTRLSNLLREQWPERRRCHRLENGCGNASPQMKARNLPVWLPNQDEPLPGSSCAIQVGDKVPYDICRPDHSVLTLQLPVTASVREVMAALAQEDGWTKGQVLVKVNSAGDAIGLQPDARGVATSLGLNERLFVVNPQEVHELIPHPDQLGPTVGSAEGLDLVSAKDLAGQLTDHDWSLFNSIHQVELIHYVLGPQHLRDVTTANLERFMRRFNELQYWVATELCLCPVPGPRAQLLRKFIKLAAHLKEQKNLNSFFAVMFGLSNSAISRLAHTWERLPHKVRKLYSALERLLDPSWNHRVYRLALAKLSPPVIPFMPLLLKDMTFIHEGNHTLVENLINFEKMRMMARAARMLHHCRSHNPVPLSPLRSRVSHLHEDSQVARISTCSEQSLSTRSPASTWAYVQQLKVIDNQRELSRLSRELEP
Sequence of Cytochrome P450 2C9 (Homo sapiens) (P11712 whole entry, looked up): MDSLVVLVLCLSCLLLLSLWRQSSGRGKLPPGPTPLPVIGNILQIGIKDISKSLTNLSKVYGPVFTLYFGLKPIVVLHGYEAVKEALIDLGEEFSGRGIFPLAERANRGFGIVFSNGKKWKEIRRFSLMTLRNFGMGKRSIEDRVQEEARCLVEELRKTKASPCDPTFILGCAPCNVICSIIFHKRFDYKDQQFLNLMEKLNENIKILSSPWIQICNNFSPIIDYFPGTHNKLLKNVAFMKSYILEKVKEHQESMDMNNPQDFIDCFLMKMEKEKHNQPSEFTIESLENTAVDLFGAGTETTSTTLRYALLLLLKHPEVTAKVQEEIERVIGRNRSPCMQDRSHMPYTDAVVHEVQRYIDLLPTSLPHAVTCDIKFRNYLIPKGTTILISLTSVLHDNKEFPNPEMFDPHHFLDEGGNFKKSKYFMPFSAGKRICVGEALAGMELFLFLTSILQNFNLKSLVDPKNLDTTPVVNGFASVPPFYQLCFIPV
Sequence of Nuclear receptor subfamily 1 group I member 3 (Homo sapiens) (Q14994 whole entry, looked up): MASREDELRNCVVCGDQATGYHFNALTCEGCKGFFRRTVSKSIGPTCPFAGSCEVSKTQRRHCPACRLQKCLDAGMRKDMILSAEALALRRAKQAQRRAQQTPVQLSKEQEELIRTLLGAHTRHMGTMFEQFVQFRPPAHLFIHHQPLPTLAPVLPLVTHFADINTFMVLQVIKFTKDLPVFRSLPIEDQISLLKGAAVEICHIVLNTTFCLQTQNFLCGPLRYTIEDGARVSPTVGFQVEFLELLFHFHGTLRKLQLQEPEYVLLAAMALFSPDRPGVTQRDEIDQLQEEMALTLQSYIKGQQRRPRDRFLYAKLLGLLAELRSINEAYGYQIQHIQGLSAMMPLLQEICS

c1ccc2[nH]ccc2c1
inactive: [1] | [2] | [3] | [4] | [5] | [6]

CC(=O)N[C@@H](Cc1ccc(O)cc1)C(=O)O
inactive: [1] | [2] | [3] | [4] | [5] | [6]

O=S1(=O)OC(c2ccc(O)cc2)(c2ccc(O)cc2)c2ccccc21
active: [3] 1950 nM
inactive: [1] | [2] | [4] | [5] | [6]

O[C@@H]1CO[C@H]2[C@@H]1OC[C@@H]2O
inactive: [1] | [2] | [3] | [4] | [5] | [6]

Cc1cc(C)nc(NS(=O)(=O)c2ccc(N)cc2)n1
inactive: [1] | [2] | [3] | [4] | [5] | [6]

CN/C(=C\[N+](=O)[O-])NCCSCc1csc(CN(C)C)n1
inactive: [1] | [2] | [3] | [4] | [5] | [6]

O=C1c2cccc(O)c2C(=O)c2c(O)cccc21
inactive: [1] | [2] | [3] | [4] | [5] | [7]

C=CCN1C[C@H](C(=O)N(CCCN(C)C)C(=O)NCC)C[C@@H]2c3cccc4[nH]cc(c34)C[C@H]21
inactive: [1] | [3] | [4] | [5] | [6]
active: [2] 1550 nM

O=C(O)CCCCC1CCSS1 (configuration not stated)
inactive: [1] | [2] | [3] | [4] | [5] | [7]
active: [6] 11400 nM

Nc1ccc(S(=O)(=O)c2ccc(N)cc2)cc1
inactive: [1] | [2] | [3] | [4] | [5] | [6]

O=C(/C=C/c1ccccc1)OCc1ccccc1
inactive: [1] | [2] | [4] | [5] | [6]
active: [3] 12300 nM

CC1(C)S[C@@H]2[C@H](N=CN3CCCCCC3)C(=O)N2[C@H]1C(=O)O
inactive: [1] | [2] | [3] | [4] | [5] | [6]

C[N+](C)(C)CC[N+]1(C)Cc2c(Cl)c(Cl)c(Cl)c(Cl)c2C1
inactive: [1] | [3] | [4] | [5]
active: [2] 1950 nM

CC1(C)[C@@H](OC(=O)CCC(=O)O)CC[C@]2(C)[C@H]3C(=O)C=C4[C@@H]5C[C@@](C)(C(=O)O)CC[C@]5(C)CC[C@@]4(C)[C@]3(C)CC[C@@H]12
active: [11] 4.21 µM and 4.13 µM
inactive: [1] | [2] | [3] | [4] | [5] | [8] | [9] | [10]

Cc1cc(C)c(NC(=O)CN(CC(=O)O)CC(=O)O)c(C)c1Br
inactive: [1] | [2] | [3] | [4] | [5] | [6]

NC(=O)CCCCC1CCSS1 (configuration not stated)
inactive: [1] | [2] | [3] | [4] | [5] | [6]

CC(=O)N[C@H]1[C@H]([C@H](O)[C@H](O)CO)OC(C(=O)O)=C[C@@H]1N=C(N)N
inactive: [1] | [2] | [3] | [4] | [5] | [7] | [6]

CC(C)(C)NCC(O)COc1cccc2c1CCC(=O)N2 (configuration not stated)
inactive: [1] | [2] | [3] | [4] | [5] | [6]

NC(=O)NC1NC(=O)NC1=O (configuration not stated)
inactive: [1] | [2] | [3] | [4] | [5] | [8] | [9] | [10] | [11] | [12] | [13] | [14] | [15] | [16] | [6]

O=C(O)c1ccccc1OP(=O)(O)O
inactive: [1] | [2] | [3] | [4] | [5]

Cc1ccsc1C(=CCCN1CCC[C@@H](C(=O)O)C1)c1sccc1C
inactive: [1] | [2] | [3] | [4] | [5] | [6]

COc1ccccc1OC(=O)Oc1ccccc1OC
inactive: [1] | [2] | [3] | [4] | [5] | [6]

CC(C)CCCC(C)CCCC(C)CCCCC(C)CCCC(C)CCCC(C)C (configuration not stated)
inactive: [1] | [2] | [3] | [4] | [5] | [6]

CCCCCCCCCCCCCCCCCCO
inactive: [1] | [2] | [3] | [4] | [5] | [6]

CC[C@H](C)[C@H](N)C(=O)O
inactive: [1] | [2] | [3] | [4] | [5] | [6]

Cc1[nH]c(C)c(Cl)c(=O)c1Cl
inactive: [1] | [2] | [3] | [4] | [5] | [6]

Cc1ccc(C(C)C)c(O)c1
inactive: [1] | [2] | [3] | [4] | [5] | [12] | [13] | [14] | [15] | [16] | [6]

CC(=O)N(CC(O)CO)c1c(I)c(C(=O)NCC(O)CO)c(I)c(C(=O)NCC(O)CO)c1I (configuration not stated)
inactive: [1] | [2] | [4] | [5]

Cc1c(N(C)C)c(=O)n(-c2ccccc2)n1C
inactive: [1] | [2] | [4] | [5] | [6]

CC(=O)OC[C@H]1O[C@@](COC(C)=O)(O[C@H]2O[C@H](COC(C)=O)[C@@H](OC(C)=O)[C@H](OC(C)=O)[C@H]2OC(C)=O)[C@@H](OC(C)=O)[C@@H]1OC(C)=O
inactive: [1] | [2] | [4] | [5]

Source: PubChem BioAssay (NCATS)
